From PubChem BioAssay AID1159580 (chemical genetic matrix, 2015)
Hit rate of the full screen: of about 5,500 compounds, about 2,000 (36%) were called active. Inconclusive results (about 18%) are left out. No stated cut-off is given here; in the data, active means normalized growth mostly below about 0.91 (no sharp cut-off); inconclusive means no clear call, values can overlap the other calls; inactive means mostly above about 0.92. This is one part of the list.

Assay: chemical genetic growth profiling, strain panel (AID 1159580);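 further: tested at 20 µM; growth read once vehicle control cultures reached saturation at 30 °C; 1 = growth at the plate median or of vehicle wells; lower values mean less growth of the strain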
Details: S. cerevisiae deletion strains, growth OD

Measured: normalized growth

CC(=O)O[C@]1(C(C)=O)CCC2C3C=C(Cl)C4=CC(=O)CC[C@]4(C)C3CC[C@@]21C (some centres undefined)
inactive: locus YAL021C, strain ccr4, hits give low values 1.02 | locus YAL026C, strain drs2, hits give low values 1.04 | locus YAL030W, strain snc1, hits give low values 0.978 | locus YBL061C, strain skt5, hits give low values 0.997 | locus YBR009C, strain hhf1, hits give low values 0.999 | locus YBR023C, strain chs3, hits give low values 1.01 | locus YBR171W, strain sec66, hits give low values 1.01 | locus YBR231C, strain swc5, hits give low values 1 | locus YBR279W, strain paf1, hits give low values 1 | locus YCL011C, strain gbp2, hits give low values 1 | locus YCL016C, strain dcc1, hits give low values 0.988 | locus YCL069W, strain vba3, hits give low values 1.01 | locus YCR088W, strain abp1, hits give low values 1.01 | locus YDL005C, strain med2, hits give low values 0.991 | locus YDL040C, strain nat1, hits give low values 1 | locus YDR001C, strain nth1, hits give low values 1.01 | locus YDR069C, strain doa4, hits give low values 0.967 | locus YDR137W, strain rgp1, hits give low values 0.894 | locus YDR159W, strain sac3, hits give low values 0.925 | locus YDR195W, strain ref2 1.02 | locus YDR297W, strain sur2, hits give low values 0.957 | locus YDR334W, strain swr1, hits give low values 1.01 | locus YDR335W, strain msn5, hits give low values 0.974 | locus YDR392W, strain spt3, hits give low values 0.832 | locus YEL003W, strain gim4, hits give low values 1.01 | locus YEL037C, strain rad23, hits give low values 1.02 | locus YEL061C, strain CIN8 (second series), hits give low values 1.01 | locus YER015W, strain faa2, hits give low values 1.01 | locus YER016W, strain bim1, hits give low values 0.984 | locus YER111C, strain swi4, hits give low values 1.01 | locus YER155C, strain BEM2 (second series), hits give low values 0.99 | locus YFR010W, strain ubp6, hits give low values 1.03 | locus YGL167C, strain pmr1, hits give low values 0.993 | locus YGL173C, strain kem1, hits give low values 1.03 | locus YGL227W, strain vid30, hits give low values 0.998 | locus YGL240W, strain doc1, hits give low values 0.952 | locus YGL253W, strain hxk2, hits give low values 0.991 | locus YHR013C, strain ard1, hits give low values 1.06 | locus YHR027C, strain rpn1, hits give low values 0.985 | locus YHR030C, strain SLT2, hits give low values 1.03 | locus YHR079C, strain IRE1, hits give low values 1.04 | locus YHR142W, strain chs7, hits give low values 1 | locus YJL092W, strain hpr5, hits give low values 1.01 | locus YJL095W, strain BCK1 (second series), hits give low values 0.983 | locus YJL095W, strain BCK1, hits give low values 0.991 | locus YJL115W, strain asf1, hits give low values 1.03 | locus YJL129C, strain trk1, hits give low values 1.01 | locus YJL154C, strain vps35, hits give low values 1.01 | locus YJL164C, strain tpk1, hits give low values 1.01 | locus YJL166W, strain qcr8, hits give low values 0.98 | locus YJL187C, strain SWE1, hits give low values 0.952 | locus YJR066W, strain TOR1, hits give low values 0.98 | locus YKL160W, strain elf1, hits give low values 0.977 | locus YKR026C, strain gcn3, hits give low values 1.01 | locus YKR091W, strain srl3, hits give low values 1.01 | locus YLL001W, strain dnm1, hits give low values 1.02 | locus YLL026W, hits give low values 1 | locus YLL041C, strain sdh2, hits give low values 0.993 | locus YLR027C, strain aat2, hits give low values 0.97 | locus YLR113W, strain HOG1, hits give low values 0.923 | locus YLR221C, strain rsa3, hits give low values 0.986 | locus YLR258W, strain gsy2, hits give low values 0.958 | locus YLR262C, strain YPT6 (second series), hits give low values 0.947 | locus YLR320W, strain mms22, hits give low values 0.991 | locus YLR342W, strain FKS1, hits give low values 0.974 | locus YLR357W, strain rsc2, hits give low values 1.04 | locus YLR370C, strain arc18, hits give low values 0.973 | locus YLR384C, strain iki3, hits give low values 0.981 | locus YML120C, strain ndi1, hits give low values 0.967 | locus YMR058W, strain fet3, hits give low values 1.02 | locus YMR125W, strain sto1, hits give low values 1 | locus YMR129W, hits give low values 0.967 | locus YMR205C, strain PFK2, hits give low values 0.943 | locus YMR231W, strain pep5, hits give low values 1.02 | locus YNL071W, strain lat1, hits give low values 1.01 | locus YNL183C, strain NPR1, hits give low values 0.958 | locus YNL209W, strain ssb2, hits give low values 0.99 | locus YNL248C, strain rpa49, hits give low values 1.03 | locus YNL322C, strain KRE1 (second series), hits give low values 1.01 | locus YNR049C, strain mso1, hits give low values 0.97 | locus YOR001W, strain rrp6, hits give low values 0.99 | locus YOR070C, strain gyp1, hits give low values 0.978 | locus YOR080W, strain dia2, hits give low values 0.996 | locus YOR083W, strain WHI5, hits give low values 0.997 | locus YOR106W, strain vam3, hits give low values 1.03 | locus YOR231W, strain MKK1, hits give low values 0.994 | locus YOR265W, strain rbl2, hits give low values 0.979 | locus YOR270C, strain vph1, hits give low values 1.01 | locus YOR290C, strain snf2, hits give low values 1.01 | locus YPL051W, strain arl3, hits give low values 1 | locus YPL078C, strain atp4, hits give low values 0.996 | locus YPL106C, strain sse1, hits give low values 1.01 | locus YPL240C, strain hsp82, hits give low values 1 | locus YPL256C, strain CLN2, hits give low values 1.04
